Sampled rows, rich in hits. Any-hit rate of the full collection: about 6%.
D1 ag – Allosteric Agonists of the Human D1 Dopamine Receptor: qHTS | activation, % at 2 µM | 360,000 tested, 1% active | AID 504660, 2011 | HEK293 T-REx D1 cells, calcium flux, agonist mode; in the data active = activation above about 30%; note: 0% is about no effect
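Tetracycline-induced HEK293 TREx D1 cells, force-coupled to calcium signalling, were dye-loaded with a no-wash calcium kit. Compound was pin-added after a 10 s baseline. Fluorescence was read kinetically at 1 cycle/s for 180 s, with calcium rises flagged as agonism.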
DRD3 agonist – qHTS of D3 Dopamine Receptor Agonist: qHTS. D(3) dopamine receptor (Homo sapiens), P35462. D3R DiscoveRx beta-arrestin cells, luminescence, 90 min. max activation, %. 410,000 tested, 0.58% active. AID 652048, 2013; in the data active = max activation above about 30%; note: 0% is about no effect
Target sequence (P35462 whole entry, looked up): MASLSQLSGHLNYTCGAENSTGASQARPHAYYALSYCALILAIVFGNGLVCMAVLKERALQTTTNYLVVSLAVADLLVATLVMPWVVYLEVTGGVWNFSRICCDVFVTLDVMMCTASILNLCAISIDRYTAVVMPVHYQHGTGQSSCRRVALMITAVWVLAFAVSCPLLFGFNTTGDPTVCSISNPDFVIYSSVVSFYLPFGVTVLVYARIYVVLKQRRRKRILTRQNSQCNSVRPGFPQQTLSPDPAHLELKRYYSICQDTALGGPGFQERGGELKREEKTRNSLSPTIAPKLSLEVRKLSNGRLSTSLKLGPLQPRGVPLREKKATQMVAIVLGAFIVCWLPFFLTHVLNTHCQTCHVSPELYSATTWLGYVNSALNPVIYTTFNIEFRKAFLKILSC
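Agonist-mode cell screen: cells plated at 1500/well and incubated overnight at 37 °C, then exposed to library compounds for 90 min at 37 °C. Detection reagent was added for 30–60 min at room temperature, and luminescence was read.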
D1 antag – Antagonist of Human D 1 Dopamine Receptor: qHTS; 360,000 tested, 3.2% active; HEK293 TREx D1 cells, calcium flux, dopamine EC80; stronger effect = lower value; activity change, negative = inhibition, % at 10 µM; in the data active = activity change below about -30%; note: % is set by controls: 0 for no effect and ±100 for the full control effect
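After overnight tetracycline induction at 30 C, force-coupled D1 HEK293 cells took up a no-wash calcium dye at room temperature. Compounds were added and monitored 180 s, and the response to EC80 dopamine was then recorded.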
D1 potentiator – Potentiators of Human D1 Dopamine Receptor: qHTS; D(1A) dopamine receptor (Homo sapiens), P21728; HEK293 TREx D1 cells, calcium flux, dopamine EC20 potentiation; potentiation, % at 10 µM; 360,000 tested, 0.036% active; AID 504651, 2011; in the data active = potentiation above about 30%; note: 0% is about no effect
D3 antag – qHTS of D3 Dopamine Receptor Antagonist: qHTS; 360,000 tested, 2.5% active; D3R cells, DiscoveRx beta-arrestin luminescence, antagonist mode; stronger effect = lower value; D(3) dopamine receptor (Homo sapiens), P35462; max response, negative = inhibition, %; in the data active = max response below about -50%; inconclusive = no clear call, values can overlap the other calls; note: % is set by controls: 0 for no effect and ±100 for the full control effect
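Cells plated overnight at 1500 cells/well, then exposed to library compounds with dopamine controls for 90 minutes at 37 degrees C. DiscoveRx reagent added for 30–60 minutes at room temperature; luminescence read, quantitative HTS format.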
An asterisk follows results filed as active; ? = inconclusive; / = no result given; ! = repeats disagree.

SMILES | D1 ag | DRD3 agonist | D1 antag | D1 potentiator | D3 antag
COc1ccc(O)c(/C=N/n2c(-c3ccco3)csc2=Nc2cccnc2)c1 | 4 | 2 | -42* | -5 | 5
Cc1c(-c2ccc(O)cc2)nc2nc(-c3ccccc3)c(-c3ccccc3)nn12 | 86* | / | 6 | -10 | /
Cc1cc(NC(=O)C2Oc3ccccc3OC2C)no1 (configuration not stated) | 3 | 1 | 3 | 0 | -138*
O=C(CN1CCNCC1)NC1CCCCC1 | / | 0 | / | / | /
CN1CC2(C)OC(=O)C(Cl)=C2CC1c1ccccc1 (configuration not stated) | 3 | 2 | -55* | -6 | 8
Cn1ncc(-c2ccno2)c1C(=O)O | 37* | -12 | -6 | 0 | -1
COc1ccc(C2=NN(C(=O)COC(=O)c3ccc(S(C)(=O)=O)c([N+](=O)[O-])c3)C(c3ccco3)C2)cc1 (configuration not stated) | / | -12 | / | / | -56*
COc1cc(Cl)ccc1OC1(C)CCN(Cc2ccc3ccccc3c2)C1 (configuration not stated) | / | -8 | / | / | -116*
COc1ccc2oc(=O)cc(CN3CCN(C(=O)c4ccccc4Br)CC3)c2c1 | 0 | -28 | -22 | -3 | /
O=c1[nH]c(CN2CCN(C/C=C/c3ccccc3)CC2)nc2ccccc12 | 5 | -46 | -5 | -6 | -77*
C#CCNC(=O)C1=C[C@@H](c2ccc(C(F)(F)F)cc2)C[C@@H](OCCCCO)O1 | -3 | -2 | 12 | 6 | -52*
Cc1cc(SCC(=O)N2CCN(C(=O)c3ccco3)CC2)c(C)cc1Br | 13 | -3 | -15 | -6 | -5
O=C(Cn1cnc2c(nnn2-c2ccccc2)c1=O)N1CCOCC1 | 1 | 12 | 13 | -4 | -14
O=S(=O)(c1ccccc1)N1CCN(c2ccnc3cc(Cl)ccc23)CC1 | 7 | 10 | -41* | 10 | -8
Cc1cc(C)n2nc(-c3ccc(F)cc3)cc2n1 | / | 4 | / | / | -15
O=C(CC1SC(N2CCCCC2)=NC1=O)Nc1cccc(C(F)(F)F)c1 (configuration not stated) | 1 | -27 | -34* | -4 | 1
O=C1N/C(=N/O)S/C1=C/c1cccc([N+](=O)[O-])c1 | 3 | 3 | -18 | 1 | -5
CCOc1cccc(C2c3c(oc4ccc(F)cc4c3=O)C(=O)N2CCc2ccc(OC)cc2)c1 (configuration not stated) | 0 | 0 | -30* | -7 | /
CCOC(=O)c1ccc(Nc2cc(C)nc(C)c2C(=O)OCC)cc1 | -1 | -3 | / | -1 | ?
Cc1ccc2scc(N3CCCCC3C)c(=O)c2c1 (configuration not stated) | 2 | 2 | 11 | 1 | /
CN(C)S(=O)(=O)c1ccc(NC(=O)COC(=O)C2COc3ccccc3O2)cc1 (configuration not stated) | 1 | 11 | -94* | -4 | -23
Cc1ccc(C)c(-n2cc(CNCCCn3cccn3)c(-c3ccccc3)n2)c1 | 40* | -18 | -7 | 6 | -20
O=C(Nc1ccccc1)N1C2CCC1CC(O)(c1cccnc1)C2 (configuration not stated) | 4 | -13 | -2 | 0 | -15
COc1ccccc1CNC(=O)C(CCSC)NS(=O)(=O)c1ccc2c(c1)oc(=O)n2C (configuration not stated) | 0 | -6 | 4 | 9 | 0
COc1ccc(CNC(=O)C2CCC(CNS(=O)(=O)c3cccc4nsnc34)CC2)cc1 (configuration not stated) | 3 | 0 | -46* | -4 | -5
SMILES | D1 ag | DRD3 agonist | D1 antag | D1 potentiator | D3 antag
CCc1ccc(N2CCn3c2nc2c3c(=O)n(Cc3ccc(F)cc3)c(=O)n2C)cc1 | 11 | 11 | -46* | -6 | /
O=C(O)c1ccc(S(=O)(=O)N[C@@H](Cc2ccc(O)cc2)C(=O)O)cc1 | 4 | / | -11 | -2 | /
O=C(NCc1ccccc1Cl)c1ccc2oc(=O)n(Cc3ccccc3)c2c1 | 9 | -3 | -33* | 1 | /
O=C(Nc1cccc(C(=O)N2CCCc3ccccc32)c1)c1ccccc1 | 1 | 1 | -37* | -8 | -10
Cc1oc(-c2ccccc2Cl)nc1CN1CCCC1c1ccc(F)cc1 (configuration not stated) | 4 | -10 | 15 | -6 | -9
CC(=O)OCCCNc1cc(Sc2ccc(Cl)cc2)c2nonc2c1[N+](=O)[O-] | 2 | -18 | -5 | -7 | -118*
O=[N+]([O-])c1ncccc1OCc1ccc(-c2ccccc2)cc1 | 6 | 3 | -33* | -7 | -10
CSc1nn(Cc2cccc(Cl)c2)c(N(C(C)=O)C(C)=O)c1S(=O)(=O)c1ccccc1 | 1 | 0 | -61* | -1 | /
O=c1n(Cc2cccc(F)c2)c2ccccc2c2nc(-c3ccccc3)nn12 | 0 | -10 | -53* | 0 | /
COCC(=O)N1CCCC(CNS(=O)(=O)c2ccc(OC)cc2)C1 (configuration not stated) | 1 | 0 | 4 | -6 | -17
COc1ccc2cc(C(=O)NCc3ccc4c(c3)CCN4C(=O)c3ccc(C)cc3)[nH]c2c1 | 1 | -13 | -26 | 1 | /
CC(=O)Oc1ccc(-c2cccc(C(=O)OCC(=O)N(C)c3ccccc3)c2)cc1 | 5 | -3 | -84* | -4 | 3
Cc1ccc(Nc2nnc(-c3cc4c(ccc5ccccc54)oc3=O)s2)cc1 | 24 | 0 | 6 | -1 | /
CCCCNC(=O)CN1C(=O)NC2NC(=O)NC21 (configuration not stated) | 0 | -6 | -43* | -7 | 17
CC(C)Oc1ccc(S(=O)(=O)N2CCOCC2)cc1NC(=O)C1COc2ccccc2O1 (configuration not stated) | 3 | 5 | -44* | -2 | 53
CCCc1ccc(S(=O)(=O)NCCc2ccncc2)cc1 | 8 | 0 | -25 | -7 | 4
CCc1ccccc1Nc1ncnc2ccccc12 | 7 | 0 | -60* | -8 | 58
Cc1cc(=O)oc2c3c(cc(OCC(=O)NCc4ccncc4)c12)OC(C)(C)CC3 | -1 | 0 | -7 | -2 | 16

From PubChem BioAssay
